# High-throughput results from PubChem BioAssay.
# Most compounds without a hit are left out; they make up all but 1.6% or so of the library.
# S1P3 antag: blocks the human S1P3 receptor. Q99500. CHO S1P3 NFAT-BLA reporter, FRET fluorescence, antagonist mode. inhibition, % at 4.98 µM. 170,000 tested, 0.27% active. AID 485;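 active = inhibition above the plate cutoff, the mean inhibition of test wells on that plate plus 3 SD, cut at about 28% in these data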;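 note: cells challenged with S1P at its EC80 of 0.8 µM; blue over green emission ratio from cleaved BLA substrate after 4 h stimulation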
# p97 inhibitor: blocks human p97 ATPase activity | recombinant p97 ATPase, Kinase-Glo ATP luminescence, 3 h | inhibition, % at 8 µM | AID 1481 | 220,000 tested, 0.42% active | P55072; in the data active = inhibition above about 15%
# S1P4 agonist: activates the human S1P4 receptor; O95977; S1P4-expressing cell line, agonist reporter assay; activation, % at 4.98 µM; 220,000 tested, 0.35% active; AID 1509; in the data active = activation above about 11%
# Target sequence (O95977 whole entry, looked up): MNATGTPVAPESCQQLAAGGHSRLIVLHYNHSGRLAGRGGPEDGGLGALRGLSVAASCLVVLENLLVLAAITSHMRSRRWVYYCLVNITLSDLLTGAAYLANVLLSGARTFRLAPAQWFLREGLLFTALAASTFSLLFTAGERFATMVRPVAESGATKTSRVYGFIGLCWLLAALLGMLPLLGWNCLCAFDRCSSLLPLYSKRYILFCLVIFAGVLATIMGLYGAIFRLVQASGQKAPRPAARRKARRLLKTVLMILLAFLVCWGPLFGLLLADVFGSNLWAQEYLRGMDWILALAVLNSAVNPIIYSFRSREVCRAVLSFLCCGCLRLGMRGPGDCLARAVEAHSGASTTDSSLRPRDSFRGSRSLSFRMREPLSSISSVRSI
# Arbovirus inh: blocks arbovirus infection. 200,000 tested, 0.37% active. inhibition, % at 10 µM. arbovirus infection cell-based antiviral screen; in the data active = inhibition above about 30%
# DTT redox prof: compounds producing H2O2 with reducing agent – biochemical, NIH compound library profiling, artefact control for MLSCN library redox annotation, primary screen. DTT-dependent redox cycling H2O2, phenol red/HRP absorbance; 100% = 100 µM peroxide control, 0% = buffer. activation, % at 10 µM. 200,000 tested, 0.03% active. AID 878;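 active = activation of at least 50% relative to the plate's high and low controls in the primary single-dose screen; inactive = activation below 50%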;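 note: compound incubated with DTT at 0.8 mM final as the reducing agent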
# S1P4 antag: antagonists of human S1P4 receptor; O95977; S1P4-expressing cells, antagonist mode, reporter read-out; inhibition, % at 4.98 µM; 220,000 tested, 0.26% active; in the data active = inhibition above about 29%
# S1P4 ag conf: confirmation of human S1P4 receptor agonists. 740 tested, 7% active. shares compounds with S1P4 agonist. S1P4 agonist cell-based reporter assay. activation, % at 4.98 µM; in the data active = activation above about 12%
# S1P1 ag: human S1P1 agonism as S1P4 agonist counter-screen; S1P1 agonist cell-based assay, activation; activation, % at 4.98 µM; AID 1563; 740 tested, 4% active; shares compounds with S1P4 agonist; in the data active = activation above about 21%
# Hits are given with their value; – = inactive; · = no result given.
SMILES,S1P3 antag,p97 inhibitor,S1P4 agonist,Arbovirus inh,DTT redox prof,S1P4 antag,S1P4 ag conf,S1P1 ag
CN1C(=O)/C(=C/c2coc3ccc(O)cc3c2=O)SC1=S,–,–,–,·,·,–,·,·
CCC(C)[C@H](NC(=O)OC(C)(C)C)C(=O)N/N=C/c1ccc2cc(OC)ccc2n1 (stereo partly specified),–,–,90,–,–,–,–,–
COc1cccc2cc(-c3ccccc3)c(=O)oc12,–,–,–,–,–,–,·,·
O=C(CCCC(=O)NCC1CCCO1)NCC1CCCO1 (stereo unspecified),–,–,38.7,–,–,–,–,–
CC(=O)Nc1ccccc1C(=O)C(=O)O,·,–,13,–,–,–,–,–
COc1ccccc1Nc1ccc(N)cc1,–,–,13,–,–,–,–,–
CCOc1ccc(NC(=O)Nc2cccn(Cc3ccccc3)c2=O)cc1,–,–,38,–,–,–,–,–
COCCCNc1nc2nonc2nc1N1CCN(C2CCCC2)CC1,–,–,–,–,–,–,·,·
NS(=O)(=O)c1ccc(N/N=C/c2cn(-c3ccccc3)nc2-c2cccs2)c([N+](=O)[O-])c1,–,–,38,–,–,–,–,–
Clc1ccc(-n2cnnn2)cc1,–,–,–,–,–,–,·,·
CCC(C)(C(=O)NC1CCCCC1)N(Cc1cccs1)C(=O)c1ccccn1 (stereo unspecified),–,–,45,–,–,–,–,–
CC(C)NC(=O)C1COc2ccccc2O1 (stereo unspecified),–,–,64,–,–,–,–,–
Cc1ccc2nc3c(cc(C#N)c(=O)n3-c3nccs3)c(=O)n2c1,–,–,31,–,–,–,15,24
O=C(NCc1ccco1)c1cccn2c(=O)c3cc4ccccc4cc3nc12,·,–,–,–,–,–,·,·
O=C(COc1ccccc1C(=O)Nc1ccccc1)c1ccc(Br)cc1,–,–,–,–,–,–,·,·
Cc1ccc(C(=O)NCC(=O)NCC(=O)OCC(=O)c2ccc(F)cc2)cc1,–,–,–,–,–,–,·,·
CCCOc1ccc(/C=N/Nc2ccc(C(=O)O)cc2)c(OCCC)c1,–,–,12,–,–,–,–,–
Cc1ccc(S(=O)(=O)N(C)C)cc1NC(=O)COC(=O)c1n[nH]c(=O)c2ccccc12,–,–,25,–,–,–,–,–
O=C1CCc2ccccc2N1,–,–,–,·,·,–,·,·
CCCOc1ccccc1C1C(C(=O)OC)=CN(C(C)C)C=C1C(=O)OC,–,–,18.0,–,–,–,–,–
COc1cc(C(=O)NCc2nnc(SCC(=O)Nc3nccs3)o2)cc(OC)c1OC,–,–,13,–,–,–,–,–
CCCCC(=O)OCc1nc(N)nc(Nc2ccccc2C)n1,–,–,–,–,–,–,·,·
CCCC(=O)N1CCN(c2ccc(NC(=O)c3ccc(Br)o3)cc2)CC1,–,–,–,–,–,–,·,·
Cc1nn(C(C)C(=O)NCc2ccco2)c(C)c1[N+](=O)[O-] (stereo unspecified),–,–,–,–,–,–,·,·
Cc1ccc(CNS(=O)(=O)NCc2ccc(Cl)cc2)cc1,–,–,–,–,–,–,·,·
SMILES,S1P3 antag,p97 inhibitor,S1P4 agonist,Arbovirus inh,DTT redox prof,S1P4 antag,S1P4 ag conf,S1P1 ag
CCOC(=O)c1cn(CC)c2cc(N3CCCCC3)c(F)cc2c1=O,–,–,–,·,–,–,·,·
CN(C1=C(N2CCCCC2)C(=O)c2ccccc2C1=O)c1ccccc1,·,–,12,–,–,–,–,–
O=C1CS/C(=C/C(=O)c2cccc(Cl)c2)N1,–,–,–,–,–,–,·,·
O=C(CCN1C(=O)c2ccccc2C1=O)NC1=NCCS1,–,–,25,–,–,–,–,–
C/C(CC1CC(COCC(C)C)OC1=O)=N\NC(N)=S (stereo unspecified),–,–,13,–,–,–,–,–
c1ccc2c(c1)N1CCN=C1N2CCN1CCCCC1,–,–,–,–,–,–,·,·
CCCCn1c(=O)[nH]c(=O)c2c1nc(-c1cc3c(cc1Br)OCO3)n2C,–,–,–,–,–,–,·,·
COc1ccc(-c2nnn(CC(=O)N(CCO)C(C(=O)NC3CCCC3)c3ccncc3)n2)cc1 (stereo unspecified),–,–,76,–,–,–,–,–
C/C(=N\NC(=O)C(C)n1nc(C)c([N+](=O)[O-])c1C)c1ccccc1O (stereo unspecified),–,–,103.0,–,–,–,–,–
O=C(CCCn1c(=O)oc2ccccc21)NC1CCCCCC1,–,–,–,–,–,–,·,·
C=CCN1C(=O)CS/C1=N\S(=O)(=O)c1ccc(Cl)cc1,–,–,11.2,–,–,–,–,–
CC(=O)C1=C(C)NC(SCC(=O)c2ccccc2)=C(C#N)C1CC(C)C (stereo unspecified),–,–,–,–,–,–,·,·
Oc1ccc(-n2cnnn2)cc1,·,–,30.4,–,–,–,–,–
CCc1ccc(C(=O)C(C)OC(=O)C2COc3ccccc3O2)cc1 (stereo unspecified),–,–,–,–,·,–,·,·
O=c1c2[nH]c3ccc(F)cc3c2ncn1CC1CCCO1 (stereo unspecified),–,–,38,·,·,–,–,–
CCOc1ccccc1-n1c(SCC(=O)Nc2nccs2)nnc1-c1ccoc1C,–,–,19,–,–,–,–,–
CC(C)C(C(=O)NCc1ccco1)N(C(=O)CNS(=O)(=O)c1ccccc1)c1ccccc1 (stereo unspecified),–,–,–,–,–,–,·,·
O=C(Nc1ccccc1-c1ccccc1)C1CCCCC1,–,–,12.1,–,–,–,–,–
OC1(c2cccnc2)CCN(Cc2nnnn2Cc2ccccc2)CC1,–,–,53,–,–,–,–,–
CC(C)NC(=O)C(=O)NNC(=O)CCc1ccccc1,–,–,–,–,–,–,·,·
Cc1cc(C)c2c(=O)[nH]c(SCC(=O)NCCc3ccccc3)nc2n1,·,–,12,–,–,–,–,–
CCCc1cc(=O)[nH]c(SCC(=O)N(C)CC(=O)Nc2ccccc2CC)n1,–,–,–,–,–,–,·,·
Cc1cc(/N=C/C=C2\N(C)c3ccccc3C2(C)C)n(CCC#N)n1,–,–,–,–,–,–,·,·
CCOc1ccc(C(=O)NCC(c2cccs2)N(C)C)cc1 (stereo unspecified),–,–,15,–,–,–,–,–
CC(=O)c1c(-c2ccc(C)cc2)nc2c3ccccc3ccn12,–,–,–,–,–,–,·,·
O=C1CCN(C(=O)c2cccs2)c2ccccc21,–,–,–,–,–,–,·,·
